High-throughput results: PubChem BioAssay, several laboratories
Compounds with a hit are over-represented: about 4.5% of the library has one in this group of screens.
aSyn UTR inh: MLPCN primary screen, SNCA 5' untranslated region; alpha-synuclein 5'UTR reporter, inhibitor activity; 0.82% of 300,000 active; inhibition, % (tested at 7.5 µM); in the data active = inhibition above about 60%;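 also: H4 neuroglioblastoma cells stably carrying SNCA 5'UTR luciferase fusion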
Jurkat NFkB inh: lowers PMA/ionomycin-induced NF-kB signal in Jurkat cells. PMA/ionomycin-induced NF-kB luciferase reporter, luminescence. 0.53% of 330,000 active. inhibition, % at 4 µM; in the data active = inhibition above about 50%
Mdm2 MdmX PPI: human Mdm2/MdmX binding inhibition | O15151+Q00987 | SaOS-2 split-luciferase Mdm2/MdmX complementation, luminescence | inhibition, % at 8 µM | 3% of 330,000 active | AID 485346;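 active = inhibition of at least 50% at 8 µM in the primary screen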
Target sequence (O15151 whole entry, looked up): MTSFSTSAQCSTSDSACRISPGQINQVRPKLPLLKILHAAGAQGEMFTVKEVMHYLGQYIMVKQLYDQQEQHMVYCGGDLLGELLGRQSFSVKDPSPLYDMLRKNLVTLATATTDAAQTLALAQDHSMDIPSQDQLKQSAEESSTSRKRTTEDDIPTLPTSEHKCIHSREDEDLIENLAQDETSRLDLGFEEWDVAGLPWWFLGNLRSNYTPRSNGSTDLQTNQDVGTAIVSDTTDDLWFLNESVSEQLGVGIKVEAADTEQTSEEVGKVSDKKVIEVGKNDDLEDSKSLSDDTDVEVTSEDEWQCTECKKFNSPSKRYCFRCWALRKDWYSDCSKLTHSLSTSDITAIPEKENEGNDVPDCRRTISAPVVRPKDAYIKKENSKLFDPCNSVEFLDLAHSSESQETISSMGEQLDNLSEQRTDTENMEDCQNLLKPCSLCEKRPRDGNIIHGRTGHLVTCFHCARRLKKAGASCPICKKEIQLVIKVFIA
Target sequence (Q00987 whole entry, looked up): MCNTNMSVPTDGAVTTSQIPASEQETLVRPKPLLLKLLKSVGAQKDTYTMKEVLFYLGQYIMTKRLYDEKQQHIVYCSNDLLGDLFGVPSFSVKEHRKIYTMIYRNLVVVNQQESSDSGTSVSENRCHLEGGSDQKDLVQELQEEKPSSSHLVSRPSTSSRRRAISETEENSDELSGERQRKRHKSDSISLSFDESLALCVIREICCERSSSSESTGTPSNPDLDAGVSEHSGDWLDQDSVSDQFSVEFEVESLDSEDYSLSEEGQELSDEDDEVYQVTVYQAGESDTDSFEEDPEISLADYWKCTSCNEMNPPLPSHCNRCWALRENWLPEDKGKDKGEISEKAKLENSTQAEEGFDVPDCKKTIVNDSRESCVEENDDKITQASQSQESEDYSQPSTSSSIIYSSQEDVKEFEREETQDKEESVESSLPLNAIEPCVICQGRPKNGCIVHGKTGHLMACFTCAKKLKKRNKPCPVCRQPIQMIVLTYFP
CSC inhib: cancer stem cell inhibition. inhibition, % at 7.5 µM. cancer stem cell-like cells viability, luminescence. 1.1% of 300,000 active. AID 2717; in the data active = inhibition above about 75%; tested in HMLE shEcad cells
Gli-Sufu antag: Gli-Sufu pathway antagonism; inhibition, % at 5 µM; AID 588413; 0.74% of 340,000 active; Sufu-KO-LIGHT fibroblasts, Gli luciferase reporter luminescence;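 active = inhibition above about 55%, limit read from the data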
697 NFkB inh: inhibitors of the PMA/ionomycin-induced NF-kB reporter in 697 B cells. inhibition, % at 4 µM. 697 B-cell NF-kB luciferase reporter, 16 h. AID 435022. 0.33% of 330,000 active; in the data active = inhibition above about 35%
Gli antag conf: Gli-SUFU antagonism confirmation, single concentration. inhibition, % at 5 µM. Sufu-KO-LIGHT cells, Gli luciferase reporter, luminescence. 40% of 2,500 active. shares compounds with Gli-Sufu antag;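 active = mean inhibition at 5 µM reaching about 45%, limit read from the data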
Gli cytotox: cytotoxic in Gli-SUFU antagonist counter-screen. shares compounds with Gli-Sufu antag. Sufu-KO-LIGHT cells cytotoxicity, ATP luminescence. cytotoxicity, % at 5 µM. 32% of 2,500 active. AID 651994;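 active = mean cytotoxicity at 5 µM above about 25%, limit read from the data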;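 also: cells exposed to compound overnight for roughly 16 to 18 hours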
Wnt3a counter: Wnt3a reporter inhibition counter-screen; shares compounds with Gli-Sufu antag; Wnt-LIGHT cells, Wnt3a-driven luciferase reporter, luminescence; inhibition, % at 6.25 µM; 20% of 2,500 active;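 active = mean inhibition above about 25%, limit read from the data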
Each line names hits and unclear results; the compound was inactive in the other large screens (follow-up assays come after a bar, where shown).

Cc1ccc(NC(=O)c2cc(C)n(-c3cccc(C)c3)c2C)cc1	Gli-Sufu antag 77 | Gli antag conf 86 | Gli cytotox 67 | Wnt3a counter 89
Cc1nc2ncnn2c(N2CCN(S(=O)(=O)c3ccc(Br)cc3)CC2)c1C	Gli-Sufu antag 57 | Gli antag conf inactive | Gli cytotox inactive | Wnt3a counter inactive
COc1ccc(CCNC(=O)CCC(=O)Nc2ccc3nc(N4CCN(C)CC4)cc(C)c3c2)cc1OC	none | Gli antag conf inactive | Gli cytotox inactive | Wnt3a counter inactive
N#C/C(=C/c1cn(-c2ccccc2)nc1-c1cccc(OCc2ccccc2)c1)C(=O)NCCCn1ccnc1	CSC inhib inconclusive
CC1CCN(Cc2ccc(-c3nnn(CC(=O)Nc4ccccc4Cl)n3)cc2)CC1	Gli-Sufu antag 58.2 | Gli antag conf 73.1 | Gli cytotox 32.6 | Wnt3a counter inactive
CN(C)c1ccc(C(CNS(=O)(=O)c2ccc3ccccc3c2)N2CCOCC2)cc1 (centres undefined)	none
CN(C[C@@H](Cc1cccc2ccccc12)N(C[C@H](Cc1ccccc1)N(CCc1ccccc1)N=O)N=O)N=O	Gli-Sufu antag 60.0 | Gli antag conf inactive | Gli cytotox inactive | Wnt3a counter inactive
COc1ccc(Nc2ncc(C(=O)N3CCN(Cc4ccccc4)CC3)c3ccccc23)cc1	Gli-Sufu antag 99.2 | Gli antag conf inactive | Gli cytotox inactive | Wnt3a counter inactive
N#C/C(C(=O)N1CCOCC1)=c1/s/c(=C\c2ccccn2)c(=O)n1-c1ccccc1	none
Cc1c(C(C)C)c(=O)n(-c2ccc(S(=O)(=O)NCc3ccccc3)cc2)n1C	Gli-Sufu antag 71.4 | Gli antag conf 63.0 | Gli cytotox inactive | Wnt3a counter inactive
CC(NC(=O)/C(C#N)=C/c1cn(-c2ccccc2)nc1-c1ccc(F)cc1)c1ccccc1 (centres undefined)	none
Cc1c(C(=O)N2c3ccccc3Sc3ccccc32)cccc1[N+](=O)[O-]	Gli-Sufu antag 96.1 | Gli antag conf inactive | Gli cytotox inactive | Wnt3a counter inactive
O=C(COc1ccc2ccccc2c1)NNC(=O)c1ccccc1	none (no result: CSC inhib) | Gli antag conf inactive | Gli cytotox inactive | Wnt3a counter inactive
CCn1c(O)c(C=C2N=c3ccccc3=N2)sc1=S	none
Cc1ccc(CNC(=O)COC(=O)c2nc(-c3ccccc3)oc2C)cc1	none (no result: aSyn UTR inh, CSC inhib)
Cc1ccc(NC(=O)Cc2nn(C)c(=O)c3ccccc23)cc1F	Gli-Sufu antag 66.7 | Gli antag conf 66.4 | Gli cytotox 29.2 | Wnt3a counter inactive
COc1cc(C(=O)Oc2ccccc2/C=N/NC(=O)c2ccc(Cl)cc2)cc(OC)c1OC	none | Gli antag conf inactive | Gli cytotox inactive | Wnt3a counter inactive
COc1ccc(NC(=O)CCc2nc(-c3ccccc3F)no2)cc1	none
COC(=O)/C=C1/SC(=NC(=O)c2ccc(F)cc2)NC1=O	none
O=C1NCCN1Cc1ccc(Cl)cc1	none | Gli antag conf inactive | Gli cytotox inactive | Wnt3a counter inactive
Cc1cc(C)n2c(SCCC(C)C)nnc2n1	Gli-Sufu antag 62.5 | Gli antag conf inactive | Gli cytotox inactive | Wnt3a counter inactive
O=C(c1cc(COc2cccc(C(F)(F)F)c2)on1)N1CCC(c2ccncc2)CC1	none | Gli antag conf 62 | Gli cytotox 37 | Wnt3a counter inactive
COc1ccc(-c2nnn(CCc3nn[nH]n3)n2)cc1	none
O=C(COC(=O)CCCSc1nc2ccccc2[nH]1)NC(=O)NC1CCCC1	none | Gli antag conf inactive | Gli cytotox inactive | Wnt3a counter inactive
Cc1sc(NC(=O)CSc2nnc(C(C)C)n2C)c(C#N)c1C	Gli-Sufu antag 56.2 | Gli antag conf inactive | Gli cytotox inactive | Wnt3a counter inactive
Cc1ccc(C(C)C)c(OCCn2c(=O)oc3ccccc32)c1	Gli-Sufu antag 96 | Gli antag conf inactive | Gli cytotox inactive | Wnt3a counter inactive
Cc1ccc(NC(=S)NCc2ccco2)c(C)c1	none
COc1ccc(-n2cnc(N)c2C(=O)c2cccc([N+](=O)[O-])c2)cc1	none
CCCCCCOC(=O)C(C#N)c1nc2ccccc2nc1N1CCOCC1 (centres undefined)	none
O=C(CNS(=O)(=O)c1ccc(Br)cc1)NCc1ccncc1	none
O=C(CN1C(=O)NC2(CCCC2)C1=O)N1CCc2ccccc2C1	none
Cc1[nH]n(-c2ccccc2)c(=S)c1C=NCCCN=Cc1c(C)[nH]n(-c2ccccc2)c1=S	Gli-Sufu antag 71 | Gli antag conf inactive | Gli cytotox 32 | Wnt3a counter inactive
Cc1ccccc1OCC(=O)OCC(=O)Nc1ncc(Cl)c(C)c1Cl	none (no result: aSyn UTR inh, CSC inhib)
O=C(Nc1ccc(Oc2cccc3ccccc23)cc1)c1ccco1	Gli-Sufu antag 96.8 | Gli antag conf inactive | Gli cytotox inactive | Wnt3a counter inactive
CCN(CC)CCCNc1nc(N)c([N+](=O)[O-])c(N2CCCCCC2)n1	none
O=C(NC(C(=O)c1ccccc1)n1ccc(=O)[nH]c1=O)c1ccccc1 (centres undefined)	none
COc1ccccc1CCN1CCCC(CN(C)Cc2ccc(OCCO)cc2)C1 (centres undefined)	none | Gli antag conf inactive | Gli cytotox inactive | Wnt3a counter inactive
CCNC(=S)N1CCN(c2ccc([N+](=O)[O-])cc2)CC1	none
CCN(CC)S(=O)(=O)c1ccc(C)c(NC(=S)N2CCN(Cc3ccc4c(c3)OCO4)CC2)c1	Gli-Sufu antag 64.0 | Gli antag conf inactive | Gli cytotox inactive | Wnt3a counter inactive
Cn1c(N2CCN(C(=O)NCc3ccccc3)CC2)nc2ccccc21	none
Cc1ccc(C(=O)NNc2ncnc3c2cnn3C)cc1	none
C=CCN(c1ccc(C(=O)NCCCn2ccnc2)cc1)S(C)(=O)=O	none
COc1cc(CNCc2cc(OC)ccc2OC)cc(OC)c1	Gli-Sufu antag 57.2 | Gli antag conf inactive | Gli cytotox inactive | Wnt3a counter inactive
CCOC(=O)c1c(NC(=O)COc2ncnc3ccccc23)sc(C(C)=O)c1C	Gli-Sufu antag 55.5 | Gli antag conf inactive | Gli cytotox inactive | Wnt3a counter inactive
CCOCC(=O)NC1CCc2cc(OC)c(OC)c(OC)c2-c2ccc(SC)c(=O)cc21 (centres undefined)	none (no result: aSyn UTR inh, Jurkat NFkB inh, Mdm2 MdmX PPI, CSC inhib, 697 NFkB inh)
